Rango dissoc inh: inhibitors of RanGTP-induced Rango-importin beta complex dissociation; O95149+P62826; Biochemical FRET Rango-importin beta, RanGTP-induced dissociation; Potency, µM (series often up to 46.1 µM), for inactives: at the highest dose activity change, negative = inhibition; 340,000 compounds, 0.071% hits; AID 540253; note: potency is the fitted concentration of half-maximal effect; % of control where 0% means no effect; nearly all actives have a fitted effect of over 45% in size
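Compounds preincubate 5 min with complex of recombinant Rango and importin beta in PBS with 1 mM DTT. Ran (0.6 uM) loaded with 2 mM GTP plus 0.2 uM RCC1 starts dissociation; FRET is recorded 45 min later.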
KCNH2 3.1 inh: KCNH2 3.1 (human) potassium channel inhibition; U2OS KCNH2 3.1, thallium flux FluxOr; hits give low values; activity change, % (tested at about 1.8 µM); 340,000 compounds, 0.95% hits;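 active = maximum activity change below -70%; inconclusive = maximum activity change from -70% to -50%; inactive = maximum activity change above -50%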;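 note: thallium influx rate constant from kinetic fluorescence after stimulation buffer; % is set by controls: 0 for no effect and ±100 for the full control effect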
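Kinetic fluorescence (2 min after stimulation buffer) measures Tl+ influx through KCNH2 3.1 expressed by viral transduction in U2OS cells; the rate constant is normalized against DMSO controls serving as positive and negative references.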
Rango-impB inh: prevents formation of the Rango-importin beta complex. Q14974. Rango CFP/YFP FRET sensor + importin beta, 45 min. Potency, µM (top dose mostly 92.2 µM), for inactives: at the highest dose inhibition of complex formation. 340,000 compounds, 0.031% hits. AID 540263;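 note: potency is the fitted concentration of half-maximal effect; 0% = DMSO wells and 100% = buffer wells lacking importin beta; nearly all actives have a fitted effect of over 15% in size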
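FRET biosensor Rango (snurportin 1 IBB between N-terminal EYFP and C-terminal Cerulean), 50 nM in PBS/1 mM DTT/0.02% Tween-20/0.1% BSA, preincubated 5 min RT with compound; 0.125 microM importin beta added, 45 min RT, CFP/YFP FRET ratio read.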
KCNH2 WT inh: blocks the wildtype human KCNH2 potassium channel | activity change, % at 1.84 µM | AID 720551 | U2OS, BacMam KCNH2, thallium flux FluxOr; hits give low values | 340,000 compounds, 0.37% hits;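 active = maximum activity change below -70%; inconclusive = maximum activity change between -70% and -50%; inactive = maximum activity change above -50%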; note: % is set by controls: 0 for no effect and ±100 for the full control effect
Target sequence (Q12809 whole entry, looked up): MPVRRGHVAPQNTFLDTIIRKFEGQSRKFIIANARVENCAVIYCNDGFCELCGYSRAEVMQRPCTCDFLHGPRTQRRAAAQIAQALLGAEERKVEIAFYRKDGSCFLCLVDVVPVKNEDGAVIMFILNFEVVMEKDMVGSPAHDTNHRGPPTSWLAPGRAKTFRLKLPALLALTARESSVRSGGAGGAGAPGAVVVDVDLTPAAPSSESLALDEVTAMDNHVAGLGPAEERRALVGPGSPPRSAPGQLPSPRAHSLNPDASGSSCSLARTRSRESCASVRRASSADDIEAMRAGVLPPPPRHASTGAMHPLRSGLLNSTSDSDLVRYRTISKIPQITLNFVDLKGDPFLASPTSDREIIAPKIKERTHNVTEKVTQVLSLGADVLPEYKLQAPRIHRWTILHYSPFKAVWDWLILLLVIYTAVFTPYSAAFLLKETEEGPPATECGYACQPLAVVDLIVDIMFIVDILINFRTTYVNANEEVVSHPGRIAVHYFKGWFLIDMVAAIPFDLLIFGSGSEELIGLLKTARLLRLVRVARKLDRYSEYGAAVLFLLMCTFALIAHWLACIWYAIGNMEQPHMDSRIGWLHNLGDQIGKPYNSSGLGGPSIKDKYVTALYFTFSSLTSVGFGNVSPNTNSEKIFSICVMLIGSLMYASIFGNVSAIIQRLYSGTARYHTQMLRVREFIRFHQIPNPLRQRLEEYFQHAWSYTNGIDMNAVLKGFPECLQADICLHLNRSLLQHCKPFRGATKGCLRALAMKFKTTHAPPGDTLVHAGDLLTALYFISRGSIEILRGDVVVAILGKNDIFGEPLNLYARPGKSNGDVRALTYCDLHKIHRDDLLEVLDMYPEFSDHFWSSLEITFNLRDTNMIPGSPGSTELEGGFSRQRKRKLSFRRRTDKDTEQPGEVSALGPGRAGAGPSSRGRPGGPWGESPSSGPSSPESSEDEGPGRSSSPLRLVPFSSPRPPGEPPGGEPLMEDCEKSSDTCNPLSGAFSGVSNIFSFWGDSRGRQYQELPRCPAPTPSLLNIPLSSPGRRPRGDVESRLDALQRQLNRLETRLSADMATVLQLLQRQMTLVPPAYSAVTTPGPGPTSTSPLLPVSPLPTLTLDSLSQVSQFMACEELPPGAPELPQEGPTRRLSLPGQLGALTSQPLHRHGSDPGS
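U2OS cells transduced with wild-type KCNH2 virus are loaded with FluxOr dye for 45 min, and thallium flux is measured in kinetic reads before and after stimulation buffer. Rate constants are normalized to DMSO controls.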
The depositor's hits bear a star; u = inconclusive; x = no result shown. Only some compounds are listed: those with a hit (about 1.3% of all), similar ones and a draw of the others. Unless noted, calls come from the whole dose curve.

SMILES | Rango dissoc inh | KCNH2 3.1 inh | Rango-impB inh | KCNH2 WT inh
CC1(C)C2CCC1(CS(=O)(=O)N1CCOCC1)C(=O)C2 (centres undefined) | 1% | -70* | -3% | 7
C#CCN1C(C)=CC(=O)[C@@H](O)[C@H]1c1ccccc1Br | -6% | -18 | 0% | 0
CCOc1ccccc1NC(=O)COC(=O)C1CC(=O)N(c2c(C)cccc2C)C1 (centres undefined) | 0% | -1 | 4% | -9
CCCCOc1ccc(/C=N/NC(=O)c2nnn(-c3nonc3N)c2CN2CCCCCC2)cc1 | 2% | -81* | -1% | -1
Cn1c(=O)c2c(ncn2CC(=O)Nc2cc(S(=O)(=O)N3CCCCC3)ccc2Cl)n(C)c1=O | -12% | -17 | -5% | 6
O=[N+]([O-])c1ccc(N2CCN(C(=S)c3cccc([N+](=O)[O-])c3)CC2)cc1 | -17% | -102* | -3% | -42
Clc1ccc(N2CCN(Cc3c[nH]c4ncccc34)CC2)cc1 | 2% | -82* | 0% | x
Cc1ccccc1C(=O)Nc1ccnn1C1CCN(Cc2cccnc2)CC1 | -5% | 2 | 0% | 2
Cc1ccccc1NS(=O)(=O)c1cc(C(=O)N2CCc3ccccc3C2)ccc1C | 2% | -7 | u | -1
NC(=O)NCc1ccc(Cl)cc1 | -10% | -80* | 1% | -21
COc1cc(CNC2CCCCCC2)cc(OC)c1 | -15% | -87* | 1% | -5
COc1ccc(OCc2cc(C(=O)N3CCCC(O)C3)no2)c2ccccc12 (centres undefined) | 0% | -7 | 0% | -22
CCOC(=O)CSc1nc2sc3c(c2c(=O)n1-c1ccccc1)CCN(C(C)C)C3 | 18µM* | -29 | u | -1
CCN(CC(=O)NC(C)C)C(=O)C(CCSC)NC(=O)c1cccc(C)c1 (centres undefined) | -6% | -201* | 6% | -155*
CCN(CC)c1ccc(NC(=O)CN2CCN(CC(=O)Nc3ccc(OC)cc3)CC2)cc1 | -8% | -86* | 4% | 6
Cc1ccc2cc(CN(c3ccccc3C)S(=O)(=O)c3ccccc3)c(=O)[nH]c2c1 | 1% | -2 | 1% | 5
COc1cc(-c2cn[nH]c2N)cc(OC)c1OC | 0% | -79* | -1% | -7
COc1ccc(CCNC(=O)CCCn2c(=S)[nH]c3cc4c(cc3c2=O)OCO4)cc1OC | x | -7 | x | -11
CC(=O)Oc1ccccc1C(=O)C=Cc1cccc([N+](=O)[O-])c1 | -18% | -4 | 5% | 11
Cc1cc(C)n(C(C)CNS(=O)(=O)c2ccccc2)n1 (centres undefined) | 2% | 20 | 0% | 8
CCOC(=O)C1(CCOc2ccccc2)CCN(Cc2cccs2)CC1 | 4% | -86* | -3% | u
CC1CCCCN1CC(=O)Nc1ccc(Oc2ccccc2)cc1 (centres undefined) | 3% | -89* | -1% | 12
CCOC(=O)C1(CCOc2ccccc2)CCN(Cc2ccc(O)c(Cl)c2)CC1 | -11% | u | -2% | -4
CC(C)(C)c1ccc(NC(=O)C2=CN3CCS(=O)(=O)N=C3C=C2)cc1 | -9% | 8 | 1% | 4
CCCCCc1cc(=O)oc2c(C(CCN3CCCC(C)C3)c3ccc(OC)cc3)c(OC)cc(OC)c12 (centres undefined) | 6% | -91* | 8% | -115*
SMILES | Rango dissoc inh | KCNH2 3.1 inh | Rango-impB inh | KCNH2 WT inh
Cc1ccc2nc(N(CCCN(C)C)C(=O)CN3C(=O)c4ccccc4C3=O)sc2c1 | -5% | -87* | 4% | 34
Cc1nc2nc(C)c(NS(=O)(=O)c3ccc(CC(C)C)cc3)c(=O)n2[nH]1 | 1% | 21 | 5% | -3
CCOC(=O)N1CCN(C(=O)C2CCC(=O)N(CCCc3ccccc3)C2)CC1 (centres undefined) | 4% | 1 | u | -10
CCOc1ccc2nc(N(CCN(C)C)C(=O)/C=C/c3cccs3)sc2c1 | 15% | -7 | 0% | 39
O=S(=O)(Nc1nc2ccccc2nc1Nc1ccc2c(c1)OCO2)c1ccccc1 | -6% | -96* | -11% | 6
COc1ccc(-n2c3c(c(=O)[nH]c2=O)C(NS(=O)(=O)c2ccc(Cl)cc2)(C(F)(F)F)C(=O)N3)cc1 (centres undefined) | 2% | 12 | -1% | -98*
CCCCCc1cc(=O)oc2c(C(CCN3CCCCC3)c3ccc(OC)cc3)c(OC)cc(OC)c12 (centres undefined) | 16% | u | 0% | u

High-throughput results as filed in PubChem.
